Measured values as given in paper PMC7862700, “An all-to-all approach to the identification of sequence-specific readers for epigenetic DNA modifications on cytosine”.

Assays:
Assay in all cases: DAPPL (digital affinity profiling via proximity ligation, sequencing); 10 mM Tris-HCl pH 7.5, 50 mM NaCl, 1 mM DTT, 4% glycerol, room temperature, 30 min; GST-TFs on glutathione beads, 16-mer random dsDNA library, 0.1% formaldehyde crosslink after washing; high values mean tight binding
FLI1 = target: T1, FLI1 (Homo sapiens, UniProt Q01543 1-452); conditions: protein: recombinant; tags: N-terminal GST; dsDNA, one strand shown
T1 sequence: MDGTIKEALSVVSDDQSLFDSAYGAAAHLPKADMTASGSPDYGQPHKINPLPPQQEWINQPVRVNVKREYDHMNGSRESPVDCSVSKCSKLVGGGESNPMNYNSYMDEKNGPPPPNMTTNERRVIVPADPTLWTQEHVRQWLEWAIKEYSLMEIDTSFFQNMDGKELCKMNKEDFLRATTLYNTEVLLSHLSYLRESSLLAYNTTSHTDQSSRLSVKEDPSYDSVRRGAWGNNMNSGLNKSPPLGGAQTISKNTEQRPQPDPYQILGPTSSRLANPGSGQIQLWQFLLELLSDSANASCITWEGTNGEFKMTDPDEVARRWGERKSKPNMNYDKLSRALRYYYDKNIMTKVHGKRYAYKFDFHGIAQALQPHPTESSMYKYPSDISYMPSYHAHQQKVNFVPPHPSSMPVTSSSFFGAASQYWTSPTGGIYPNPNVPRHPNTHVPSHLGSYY
Outline: (§1)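 A tag-only sample was pooled with DNA-barcoded human transcription factors that had been expressed in yeast as GST fusions and captured on glutathione beads. The pools were incubated for 30 min at room temperature with 200 nmole of a random double-stranded 16-mer DNA library in Tris/NaCl/DTT/glycerol buffer, then washed, crosslinked with 0.1% formaldehyde, proximity-ligated (BsaI/T4 ligase, 1 h, 37 °C), PCR-amplified and sequenced on an Illumina NextSeq500. Binding signal is each hexamer's read frequency for a factor divided by its frequency for the tag-only sample.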

ELK1 = target: T2, ELK1 (Homo sapiens, UniProt P19419 1-428); conditions: protein: recombinant; tags: N-terminal GST; dsDNA, one strand shown
T2 sequence: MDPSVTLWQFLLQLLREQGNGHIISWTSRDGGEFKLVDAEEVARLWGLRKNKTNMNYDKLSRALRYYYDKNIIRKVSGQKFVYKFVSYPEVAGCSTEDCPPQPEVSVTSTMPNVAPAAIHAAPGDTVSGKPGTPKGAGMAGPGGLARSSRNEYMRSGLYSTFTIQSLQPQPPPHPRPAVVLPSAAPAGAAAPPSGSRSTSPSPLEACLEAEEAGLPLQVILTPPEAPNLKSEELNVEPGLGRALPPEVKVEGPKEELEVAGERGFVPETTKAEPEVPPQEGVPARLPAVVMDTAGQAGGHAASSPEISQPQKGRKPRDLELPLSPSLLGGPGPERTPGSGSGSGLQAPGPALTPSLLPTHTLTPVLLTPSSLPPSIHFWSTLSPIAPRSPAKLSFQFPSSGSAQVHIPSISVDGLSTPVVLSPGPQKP
Outline: as §1

GABPA = target: T3, GABPA (Homo sapiens, UniProt Q06546 1-454); conditions: protein: recombinant; tags: N-terminal GST; dsDNA, one strand shown
T3 sequence: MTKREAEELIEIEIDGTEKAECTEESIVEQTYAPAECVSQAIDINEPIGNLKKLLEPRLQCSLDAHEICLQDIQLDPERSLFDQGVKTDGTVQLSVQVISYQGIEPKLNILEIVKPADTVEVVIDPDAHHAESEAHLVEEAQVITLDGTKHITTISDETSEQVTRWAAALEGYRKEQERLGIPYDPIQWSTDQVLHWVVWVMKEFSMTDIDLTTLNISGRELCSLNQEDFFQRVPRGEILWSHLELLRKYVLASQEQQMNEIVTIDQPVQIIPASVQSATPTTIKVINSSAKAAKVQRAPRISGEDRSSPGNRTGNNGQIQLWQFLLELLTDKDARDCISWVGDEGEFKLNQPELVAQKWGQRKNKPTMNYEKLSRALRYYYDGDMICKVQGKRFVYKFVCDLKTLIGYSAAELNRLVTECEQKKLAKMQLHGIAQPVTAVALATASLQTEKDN
Outline: as §1

ERG = target: T4, ERG (Homo sapiens, UniProt P11308 1-479); conditions: protein: recombinant; tags: N-terminal GST; dsDNA, one strand shown
T4 sequence: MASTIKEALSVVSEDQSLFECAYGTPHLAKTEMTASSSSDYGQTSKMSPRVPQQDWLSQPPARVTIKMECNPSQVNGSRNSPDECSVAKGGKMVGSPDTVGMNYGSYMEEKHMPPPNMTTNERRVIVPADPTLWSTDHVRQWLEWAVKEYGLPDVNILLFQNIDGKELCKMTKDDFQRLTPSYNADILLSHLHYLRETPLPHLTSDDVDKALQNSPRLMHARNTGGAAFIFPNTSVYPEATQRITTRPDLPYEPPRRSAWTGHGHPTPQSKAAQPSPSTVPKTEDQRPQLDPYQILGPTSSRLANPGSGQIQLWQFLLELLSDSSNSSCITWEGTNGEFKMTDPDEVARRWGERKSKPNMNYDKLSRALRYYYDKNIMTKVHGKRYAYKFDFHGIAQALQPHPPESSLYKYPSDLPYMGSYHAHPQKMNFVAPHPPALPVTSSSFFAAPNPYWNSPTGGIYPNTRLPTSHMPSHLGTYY
Outline: as §1

ELF1 = ELF1 (Homo sapiens, UniProt P32519 1-619); conditions: protein: recombinant; tags: N-terminal GST; dsDNA, one strand shown
Outline: as §1

EHF = target: T5, EHF (Homo sapiens, UniProt Q9NZC4 1-300); conditions: protein: recombinant; tags: N-terminal GST; dsDNA, one strand shown
T5 sequence: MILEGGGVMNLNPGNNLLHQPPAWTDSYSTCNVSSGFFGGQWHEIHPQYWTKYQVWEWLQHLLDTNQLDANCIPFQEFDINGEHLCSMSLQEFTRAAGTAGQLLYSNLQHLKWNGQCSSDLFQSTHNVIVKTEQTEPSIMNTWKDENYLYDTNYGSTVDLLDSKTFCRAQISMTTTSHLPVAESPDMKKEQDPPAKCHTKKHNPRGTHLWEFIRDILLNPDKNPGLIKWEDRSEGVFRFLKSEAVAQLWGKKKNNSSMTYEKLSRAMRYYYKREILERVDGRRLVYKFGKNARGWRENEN
Outline: as §1

SPI1 = SPI1 (Homo sapiens, UniProt P17947 1-270); conditions: protein: recombinant; tags: N-terminal GST; dsDNA, one strand shown
Outline: as §1

SPIB = SPIB (Homo sapiens, UniProt Q01892 1-262); conditions: protein: recombinant; tags: N-terminal GST; dsDNA, one strand shown
Outline: as §1

ELK3 = target: T6, ELK3 (Homo sapiens, UniProt P41970 1-407); conditions: protein: recombinant; tags: N-terminal GST; dsDNA, one strand shown
T6 sequence: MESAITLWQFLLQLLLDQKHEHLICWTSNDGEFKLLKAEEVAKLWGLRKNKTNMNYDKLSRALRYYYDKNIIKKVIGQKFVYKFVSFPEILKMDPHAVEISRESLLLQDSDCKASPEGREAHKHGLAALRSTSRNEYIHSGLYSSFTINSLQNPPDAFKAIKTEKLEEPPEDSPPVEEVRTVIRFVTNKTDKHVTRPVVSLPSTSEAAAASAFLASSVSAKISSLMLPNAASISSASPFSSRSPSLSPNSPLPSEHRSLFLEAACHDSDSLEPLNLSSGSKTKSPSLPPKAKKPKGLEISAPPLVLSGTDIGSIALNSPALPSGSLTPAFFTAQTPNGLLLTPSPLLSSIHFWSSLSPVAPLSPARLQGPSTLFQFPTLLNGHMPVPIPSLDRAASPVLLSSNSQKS
Outline: as §1

FEV = target: T7, FEV (Homo sapiens, UniProt Q99581 1-238); conditions: protein: recombinant; tags: N-terminal GST; dsDNA, one strand shown
T7 sequence: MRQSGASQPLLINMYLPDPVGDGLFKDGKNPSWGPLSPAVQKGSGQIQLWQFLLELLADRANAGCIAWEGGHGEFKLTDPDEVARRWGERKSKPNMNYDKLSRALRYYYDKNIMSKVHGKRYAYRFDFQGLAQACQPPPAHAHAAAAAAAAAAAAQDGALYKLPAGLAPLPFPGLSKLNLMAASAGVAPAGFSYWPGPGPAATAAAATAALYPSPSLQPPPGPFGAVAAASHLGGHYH
Outline: as §1

ETV5 = ETV5 (Homo sapiens, UniProt P41161 1-510); conditions: protein: recombinant; tags: N-terminal GST; dsDNA, one strand shown
Outline: as §1

HSF1 = HSF1 (Homo sapiens, UniProt Q00613 1-529); conditions: protein: recombinant; tags: N-terminal GST; chain copies: 3; dsDNA, one strand shown
Outline: as §1

SPIC = target: T8, SPIC (Homo sapiens, UniProt Q8N5J4 1-248); conditions: protein: recombinant; tags: N-terminal GST; dsDNA, one strand shown
T8 sequence: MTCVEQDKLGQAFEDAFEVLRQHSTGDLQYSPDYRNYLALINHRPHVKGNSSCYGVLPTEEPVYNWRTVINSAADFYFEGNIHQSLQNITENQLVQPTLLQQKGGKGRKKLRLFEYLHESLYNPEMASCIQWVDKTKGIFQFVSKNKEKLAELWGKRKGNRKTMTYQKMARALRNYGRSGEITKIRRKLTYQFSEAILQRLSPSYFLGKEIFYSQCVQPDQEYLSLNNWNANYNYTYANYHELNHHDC
Outline: as §1

ELF4 = ELF4 (Homo sapiens, UniProt Q99607 1-663); conditions: protein: recombinant; tags: N-terminal GST; dsDNA, one strand shown
Outline: as §1

ELK4 = target: T9, ELK4 (Homo sapiens, UniProt P28324-2 1-405); conditions: protein: recombinant; tags: N-terminal GST; dsDNA, one strand shown
T9 sequence: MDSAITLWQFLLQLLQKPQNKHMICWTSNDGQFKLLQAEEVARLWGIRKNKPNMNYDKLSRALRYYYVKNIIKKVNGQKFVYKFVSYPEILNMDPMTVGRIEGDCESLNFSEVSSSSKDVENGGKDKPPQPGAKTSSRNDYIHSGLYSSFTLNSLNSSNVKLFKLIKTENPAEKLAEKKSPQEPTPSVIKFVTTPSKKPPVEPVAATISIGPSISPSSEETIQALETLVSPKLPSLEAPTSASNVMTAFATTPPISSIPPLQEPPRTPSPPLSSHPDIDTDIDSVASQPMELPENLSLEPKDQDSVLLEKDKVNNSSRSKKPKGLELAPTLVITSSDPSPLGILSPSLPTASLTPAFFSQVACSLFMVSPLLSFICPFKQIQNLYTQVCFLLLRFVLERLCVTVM
Outline: as §1

ETV2 = target: T10, ETV2 (Homo sapiens, UniProt O00321 1-342); conditions: protein: recombinant; tags: N-terminal GST; dsDNA, one strand shown
T10 sequence: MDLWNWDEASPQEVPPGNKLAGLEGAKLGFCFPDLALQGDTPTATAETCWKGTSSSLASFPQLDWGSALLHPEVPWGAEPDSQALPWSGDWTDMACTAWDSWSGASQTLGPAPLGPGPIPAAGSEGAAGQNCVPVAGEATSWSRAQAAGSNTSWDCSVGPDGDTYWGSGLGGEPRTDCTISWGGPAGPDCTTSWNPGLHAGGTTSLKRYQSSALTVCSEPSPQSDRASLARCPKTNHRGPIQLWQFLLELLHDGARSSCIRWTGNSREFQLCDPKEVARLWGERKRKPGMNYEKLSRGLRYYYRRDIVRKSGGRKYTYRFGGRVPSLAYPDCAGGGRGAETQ
Outline: as §1

ELF3 = target: T11, ELF3 (Homo sapiens, UniProt P78545 1-371); conditions: protein: recombinant; tags: N-terminal GST; dsDNA, one strand shown
T11 sequence: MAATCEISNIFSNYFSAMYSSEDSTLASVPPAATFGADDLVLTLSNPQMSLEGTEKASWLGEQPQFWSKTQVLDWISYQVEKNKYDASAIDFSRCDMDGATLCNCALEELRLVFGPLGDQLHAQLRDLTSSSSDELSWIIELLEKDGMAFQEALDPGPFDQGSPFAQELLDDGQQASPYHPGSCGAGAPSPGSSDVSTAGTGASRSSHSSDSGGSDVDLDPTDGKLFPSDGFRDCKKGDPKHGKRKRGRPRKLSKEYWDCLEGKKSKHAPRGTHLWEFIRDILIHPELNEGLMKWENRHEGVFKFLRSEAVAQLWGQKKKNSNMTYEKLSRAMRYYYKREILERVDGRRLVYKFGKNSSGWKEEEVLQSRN
Outline: as §1

CRX = CRX (Homo sapiens, UniProt O43186 1-299); conditions: protein: recombinant; tags: N-terminal GST; dsDNA, one strand shown
Outline: as §1

ETV1 = ETV1 (Homo sapiens, UniProt P50549 1-477); conditions: protein: recombinant; tags: N-terminal GST; dsDNA, one strand shown
Outline: as §1

Chain of ELF1 (P32519 whole entry): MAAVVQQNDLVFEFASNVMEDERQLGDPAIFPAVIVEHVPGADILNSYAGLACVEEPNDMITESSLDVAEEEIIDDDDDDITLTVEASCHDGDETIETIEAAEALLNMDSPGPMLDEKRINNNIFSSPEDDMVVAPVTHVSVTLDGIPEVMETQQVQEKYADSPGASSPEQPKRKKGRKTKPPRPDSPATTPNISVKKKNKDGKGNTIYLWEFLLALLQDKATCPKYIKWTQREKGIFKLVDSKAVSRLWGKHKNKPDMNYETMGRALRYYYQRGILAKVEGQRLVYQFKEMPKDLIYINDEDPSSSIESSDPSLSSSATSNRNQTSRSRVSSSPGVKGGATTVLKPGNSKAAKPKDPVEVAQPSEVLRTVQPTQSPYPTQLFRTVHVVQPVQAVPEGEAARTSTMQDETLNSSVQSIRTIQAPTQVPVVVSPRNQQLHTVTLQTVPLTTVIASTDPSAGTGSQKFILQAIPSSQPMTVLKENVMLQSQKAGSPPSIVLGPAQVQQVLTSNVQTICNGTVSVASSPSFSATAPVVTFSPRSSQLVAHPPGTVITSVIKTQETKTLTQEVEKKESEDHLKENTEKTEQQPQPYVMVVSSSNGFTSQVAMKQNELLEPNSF
Chain of CRX (O43186 whole entry): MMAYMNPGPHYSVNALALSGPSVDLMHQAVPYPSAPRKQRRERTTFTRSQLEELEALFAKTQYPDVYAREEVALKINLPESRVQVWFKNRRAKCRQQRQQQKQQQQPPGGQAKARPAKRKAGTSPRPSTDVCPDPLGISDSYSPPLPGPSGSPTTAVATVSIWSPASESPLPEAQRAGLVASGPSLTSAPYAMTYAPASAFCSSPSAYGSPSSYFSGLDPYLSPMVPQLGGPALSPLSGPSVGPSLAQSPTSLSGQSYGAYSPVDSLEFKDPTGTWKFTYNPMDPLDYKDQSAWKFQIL
Chain of ETV5 (P41161 whole entry): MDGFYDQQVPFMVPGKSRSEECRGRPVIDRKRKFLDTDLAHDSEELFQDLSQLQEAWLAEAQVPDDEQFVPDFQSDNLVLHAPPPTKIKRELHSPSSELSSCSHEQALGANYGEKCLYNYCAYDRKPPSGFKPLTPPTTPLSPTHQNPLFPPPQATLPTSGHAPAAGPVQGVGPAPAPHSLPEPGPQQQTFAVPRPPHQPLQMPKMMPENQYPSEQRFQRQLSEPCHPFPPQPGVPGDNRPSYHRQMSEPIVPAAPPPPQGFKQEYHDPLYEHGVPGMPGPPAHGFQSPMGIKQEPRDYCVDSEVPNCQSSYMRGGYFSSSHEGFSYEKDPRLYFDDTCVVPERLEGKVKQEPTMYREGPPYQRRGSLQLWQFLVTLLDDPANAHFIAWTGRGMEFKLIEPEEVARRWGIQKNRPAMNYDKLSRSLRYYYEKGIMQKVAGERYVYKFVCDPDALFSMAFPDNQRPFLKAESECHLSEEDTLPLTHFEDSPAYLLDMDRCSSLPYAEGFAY
Chain of ETV1 (P50549 whole entry): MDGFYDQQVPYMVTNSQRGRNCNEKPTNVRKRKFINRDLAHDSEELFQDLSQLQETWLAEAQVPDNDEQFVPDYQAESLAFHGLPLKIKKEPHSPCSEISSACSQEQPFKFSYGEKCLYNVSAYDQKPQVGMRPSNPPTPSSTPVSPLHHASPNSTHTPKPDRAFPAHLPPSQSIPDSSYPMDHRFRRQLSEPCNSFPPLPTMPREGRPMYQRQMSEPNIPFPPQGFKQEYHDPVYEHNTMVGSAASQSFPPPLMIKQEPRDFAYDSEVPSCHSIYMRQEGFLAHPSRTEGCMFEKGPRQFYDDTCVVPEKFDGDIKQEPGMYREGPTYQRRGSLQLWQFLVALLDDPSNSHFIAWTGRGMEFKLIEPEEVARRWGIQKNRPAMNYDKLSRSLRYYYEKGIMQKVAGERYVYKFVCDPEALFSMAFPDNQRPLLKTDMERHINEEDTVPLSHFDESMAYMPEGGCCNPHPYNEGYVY
Chain of SPIB (Q01892 whole entry): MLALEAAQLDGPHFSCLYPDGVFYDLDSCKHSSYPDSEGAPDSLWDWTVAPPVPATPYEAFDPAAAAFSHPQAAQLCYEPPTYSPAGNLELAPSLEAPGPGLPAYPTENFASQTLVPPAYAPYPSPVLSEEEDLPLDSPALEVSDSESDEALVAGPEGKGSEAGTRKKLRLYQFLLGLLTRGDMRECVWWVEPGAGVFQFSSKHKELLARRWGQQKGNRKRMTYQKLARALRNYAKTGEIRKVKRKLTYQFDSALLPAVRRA
Chain of HSF1 (Q00613 whole entry): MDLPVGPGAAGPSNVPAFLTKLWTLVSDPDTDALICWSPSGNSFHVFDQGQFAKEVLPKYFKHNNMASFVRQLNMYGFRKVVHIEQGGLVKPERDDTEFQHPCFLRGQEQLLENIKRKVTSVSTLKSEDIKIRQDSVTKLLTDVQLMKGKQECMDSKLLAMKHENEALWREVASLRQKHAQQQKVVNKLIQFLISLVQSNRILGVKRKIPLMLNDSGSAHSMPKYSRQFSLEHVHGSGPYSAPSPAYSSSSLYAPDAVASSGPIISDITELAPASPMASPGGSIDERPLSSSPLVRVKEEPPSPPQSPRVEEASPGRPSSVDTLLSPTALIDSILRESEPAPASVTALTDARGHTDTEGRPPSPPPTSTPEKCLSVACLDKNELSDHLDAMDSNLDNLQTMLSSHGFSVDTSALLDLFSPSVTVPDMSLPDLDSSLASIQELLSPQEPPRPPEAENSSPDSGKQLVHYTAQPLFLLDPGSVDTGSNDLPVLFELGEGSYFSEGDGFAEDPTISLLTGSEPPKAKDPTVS
Chain of ELF4 (Q99607 whole entry): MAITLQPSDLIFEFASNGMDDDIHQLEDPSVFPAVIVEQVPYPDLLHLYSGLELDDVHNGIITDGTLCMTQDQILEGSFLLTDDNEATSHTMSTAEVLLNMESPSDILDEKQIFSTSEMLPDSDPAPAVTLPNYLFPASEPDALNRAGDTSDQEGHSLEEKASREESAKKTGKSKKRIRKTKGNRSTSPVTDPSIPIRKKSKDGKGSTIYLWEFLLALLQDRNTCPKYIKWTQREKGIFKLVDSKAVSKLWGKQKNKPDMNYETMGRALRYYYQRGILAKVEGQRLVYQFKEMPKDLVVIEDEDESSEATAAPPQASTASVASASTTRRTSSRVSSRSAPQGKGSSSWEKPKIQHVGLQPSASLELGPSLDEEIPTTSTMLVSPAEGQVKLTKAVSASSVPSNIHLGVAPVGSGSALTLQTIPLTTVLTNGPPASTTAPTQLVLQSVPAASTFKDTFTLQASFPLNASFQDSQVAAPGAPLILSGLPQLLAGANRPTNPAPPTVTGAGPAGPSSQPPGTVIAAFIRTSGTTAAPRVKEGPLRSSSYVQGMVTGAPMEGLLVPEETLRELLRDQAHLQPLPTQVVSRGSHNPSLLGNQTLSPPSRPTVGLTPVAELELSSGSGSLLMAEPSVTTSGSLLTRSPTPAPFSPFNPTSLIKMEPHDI

## GAACCT
FLI1
  binding signal: 1.09 fold enrichment (6-mer frequency, TF over GST control)
ELK1
  binding signal: 1.27 fold enrichment (6-mer frequency, TF over GST control)
GABPA
  binding signal: 1.06 fold enrichment (6-mer frequency, TF over GST control)
ERG
  binding signal: 1.09 fold enrichment (6-mer frequency, TF over GST control)
ELF1
  binding signal: 1.13 fold enrichment (6-mer frequency, TF over GST control)
EHF
  binding signal: 1.15 fold enrichment (6-mer frequency, TF over GST control)
SPI1
  binding signal: 1.11 fold enrichment (6-mer frequency, TF over GST control)
SPIB
  binding signal: 1.14 fold enrichment (6-mer frequency, TF over GST control)
ELK3
  binding signal: 1.18 fold enrichment (6-mer frequency, TF over GST control)
FEV
  binding signal: 1.03 fold enrichment (6-mer frequency, TF over GST control)
ETV5
  binding signal: 1.1 fold enrichment (6-mer frequency, TF over GST control)
HSF1
  binding signal: 1.45 fold enrichment (6-mer frequency, TF over GST control)
SPIC
  binding signal: 1.09 fold enrichment (6-mer frequency, TF over GST control)
ELF4
  binding signal: 1.17 fold enrichment (6-mer frequency, TF over GST control)
ELK4
  binding signal: 1.07 fold enrichment (6-mer frequency, TF over GST control)
ETV2
  binding signal: 1.25 fold enrichment (6-mer frequency, TF over GST control)
ELF3
  binding signal: 1.15 fold enrichment (6-mer frequency, TF over GST control)
CRX
  binding signal: 1.06 fold enrichment (6-mer frequency, TF over GST control)
ETV1
  binding signal: 1.05 fold enrichment (6-mer frequency, TF over GST control)
